# Measurements from ChEMBL document CHEMBL1961873, “Compounds: GSK PKIS; Assays: Nanosyn kinase panel” (2012).
# Values joined by “and” are separate entries in the source; they are usually repeats but may differ in a detail not shown here. Equal entries are not always repeated.
# Experiments:
# [1] = target: T1, Serine/threonine-protein kinase Nek9 (Homo sapiens) (UniProt Q8TD19); settings: at 1 µM;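 further: each value is a mean percent inhibition of NEK9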
# T1 sequence (whole entry): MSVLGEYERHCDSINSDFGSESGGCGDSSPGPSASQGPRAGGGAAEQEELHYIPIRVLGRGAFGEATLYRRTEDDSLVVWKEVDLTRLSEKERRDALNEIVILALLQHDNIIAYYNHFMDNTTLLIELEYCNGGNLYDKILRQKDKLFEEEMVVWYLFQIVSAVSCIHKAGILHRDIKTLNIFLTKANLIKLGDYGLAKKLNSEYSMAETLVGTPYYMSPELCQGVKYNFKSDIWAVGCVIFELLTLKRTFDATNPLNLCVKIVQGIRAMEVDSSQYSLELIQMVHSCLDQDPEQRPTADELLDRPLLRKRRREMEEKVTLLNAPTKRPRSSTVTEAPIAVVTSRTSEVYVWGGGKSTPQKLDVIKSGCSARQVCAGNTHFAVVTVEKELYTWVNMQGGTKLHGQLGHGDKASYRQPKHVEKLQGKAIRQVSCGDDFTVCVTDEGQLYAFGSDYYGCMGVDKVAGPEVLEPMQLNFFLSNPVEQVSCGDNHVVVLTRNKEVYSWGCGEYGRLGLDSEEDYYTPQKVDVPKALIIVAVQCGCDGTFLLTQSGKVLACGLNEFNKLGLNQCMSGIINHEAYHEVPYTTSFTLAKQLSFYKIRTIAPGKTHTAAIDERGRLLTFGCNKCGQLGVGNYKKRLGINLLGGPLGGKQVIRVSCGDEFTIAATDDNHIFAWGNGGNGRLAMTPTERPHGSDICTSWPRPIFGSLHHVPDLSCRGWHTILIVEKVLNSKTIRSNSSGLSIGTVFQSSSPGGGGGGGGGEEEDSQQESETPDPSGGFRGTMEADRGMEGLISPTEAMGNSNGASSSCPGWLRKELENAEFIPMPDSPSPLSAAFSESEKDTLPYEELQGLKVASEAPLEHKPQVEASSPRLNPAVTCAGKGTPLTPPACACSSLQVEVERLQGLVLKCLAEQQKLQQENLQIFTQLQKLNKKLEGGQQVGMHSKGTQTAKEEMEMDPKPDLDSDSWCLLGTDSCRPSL
# [2] = target: Serine/threonine-protein kinase PLK1 (Homo sapiens) (UniProt P53350); settings: at 0.1 µM
# [3] = target: Serine/threonine-protein kinase PLK1 (Homo sapiens) (UniProt P53350); settings: at 1 µM
# [4] = target: T2, Dual specificity protein kinase TTK (Homo sapiens) (UniProt P33981); settings: at 0.1 µM
# T2 sequence (whole entry): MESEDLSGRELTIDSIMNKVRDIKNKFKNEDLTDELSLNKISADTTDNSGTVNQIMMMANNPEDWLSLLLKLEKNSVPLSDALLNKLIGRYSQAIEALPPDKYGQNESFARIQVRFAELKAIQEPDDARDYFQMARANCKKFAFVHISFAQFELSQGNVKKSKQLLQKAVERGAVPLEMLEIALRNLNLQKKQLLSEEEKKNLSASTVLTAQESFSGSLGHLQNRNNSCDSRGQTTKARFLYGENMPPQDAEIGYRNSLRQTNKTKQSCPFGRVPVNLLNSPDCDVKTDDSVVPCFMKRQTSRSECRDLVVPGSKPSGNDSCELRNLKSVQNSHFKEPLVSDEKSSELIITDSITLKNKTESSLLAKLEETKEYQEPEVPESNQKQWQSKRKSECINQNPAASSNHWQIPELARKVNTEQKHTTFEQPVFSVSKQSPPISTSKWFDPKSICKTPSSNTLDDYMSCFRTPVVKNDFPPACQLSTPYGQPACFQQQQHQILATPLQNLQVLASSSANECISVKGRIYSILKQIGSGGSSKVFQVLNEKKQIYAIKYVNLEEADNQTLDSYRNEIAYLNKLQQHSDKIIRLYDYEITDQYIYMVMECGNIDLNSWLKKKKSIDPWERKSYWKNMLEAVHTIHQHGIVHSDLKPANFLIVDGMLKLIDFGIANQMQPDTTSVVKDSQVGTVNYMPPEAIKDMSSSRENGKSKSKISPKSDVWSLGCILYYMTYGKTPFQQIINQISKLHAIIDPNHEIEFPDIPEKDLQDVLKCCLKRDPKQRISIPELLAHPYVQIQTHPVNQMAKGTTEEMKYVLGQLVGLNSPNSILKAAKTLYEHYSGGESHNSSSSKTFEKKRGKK
# [5] = tested on: T3, Receptor-type tyrosine-protein kinase FLT3 (Homo sapiens), P36888 [D835Y]; settings: at 1 µM
# T3 sequence (whole entry): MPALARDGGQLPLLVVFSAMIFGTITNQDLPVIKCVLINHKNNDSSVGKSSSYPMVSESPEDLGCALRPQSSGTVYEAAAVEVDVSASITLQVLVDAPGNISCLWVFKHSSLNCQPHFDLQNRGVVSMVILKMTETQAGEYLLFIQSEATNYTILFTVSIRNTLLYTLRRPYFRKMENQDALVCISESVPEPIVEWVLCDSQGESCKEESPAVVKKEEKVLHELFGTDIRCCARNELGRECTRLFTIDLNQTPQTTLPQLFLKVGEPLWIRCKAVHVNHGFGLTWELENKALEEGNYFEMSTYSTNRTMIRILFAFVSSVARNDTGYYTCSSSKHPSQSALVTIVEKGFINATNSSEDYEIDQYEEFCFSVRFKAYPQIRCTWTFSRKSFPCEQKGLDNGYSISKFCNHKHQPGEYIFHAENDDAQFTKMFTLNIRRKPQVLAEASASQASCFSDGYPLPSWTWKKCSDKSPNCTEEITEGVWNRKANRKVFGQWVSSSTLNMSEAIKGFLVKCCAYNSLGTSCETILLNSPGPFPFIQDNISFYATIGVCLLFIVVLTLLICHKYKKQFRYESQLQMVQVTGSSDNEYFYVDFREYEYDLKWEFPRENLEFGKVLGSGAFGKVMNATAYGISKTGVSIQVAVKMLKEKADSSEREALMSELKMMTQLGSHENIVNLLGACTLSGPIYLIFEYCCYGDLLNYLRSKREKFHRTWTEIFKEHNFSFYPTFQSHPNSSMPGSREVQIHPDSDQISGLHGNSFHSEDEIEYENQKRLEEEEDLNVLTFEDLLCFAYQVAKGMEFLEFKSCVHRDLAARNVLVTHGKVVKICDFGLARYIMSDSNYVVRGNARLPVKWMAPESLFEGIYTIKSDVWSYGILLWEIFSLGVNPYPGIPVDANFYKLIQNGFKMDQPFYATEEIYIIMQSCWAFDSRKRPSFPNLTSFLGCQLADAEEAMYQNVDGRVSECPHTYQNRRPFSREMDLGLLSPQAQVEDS
# [6] = target: Vascular endothelial growth factor receptor 3 (Homo sapiens) (UniProt P35916); settings: at 0.1 µM
# Sequence of Vascular endothelial growth factor receptor 3 (Homo sapiens) (P35916 whole entry): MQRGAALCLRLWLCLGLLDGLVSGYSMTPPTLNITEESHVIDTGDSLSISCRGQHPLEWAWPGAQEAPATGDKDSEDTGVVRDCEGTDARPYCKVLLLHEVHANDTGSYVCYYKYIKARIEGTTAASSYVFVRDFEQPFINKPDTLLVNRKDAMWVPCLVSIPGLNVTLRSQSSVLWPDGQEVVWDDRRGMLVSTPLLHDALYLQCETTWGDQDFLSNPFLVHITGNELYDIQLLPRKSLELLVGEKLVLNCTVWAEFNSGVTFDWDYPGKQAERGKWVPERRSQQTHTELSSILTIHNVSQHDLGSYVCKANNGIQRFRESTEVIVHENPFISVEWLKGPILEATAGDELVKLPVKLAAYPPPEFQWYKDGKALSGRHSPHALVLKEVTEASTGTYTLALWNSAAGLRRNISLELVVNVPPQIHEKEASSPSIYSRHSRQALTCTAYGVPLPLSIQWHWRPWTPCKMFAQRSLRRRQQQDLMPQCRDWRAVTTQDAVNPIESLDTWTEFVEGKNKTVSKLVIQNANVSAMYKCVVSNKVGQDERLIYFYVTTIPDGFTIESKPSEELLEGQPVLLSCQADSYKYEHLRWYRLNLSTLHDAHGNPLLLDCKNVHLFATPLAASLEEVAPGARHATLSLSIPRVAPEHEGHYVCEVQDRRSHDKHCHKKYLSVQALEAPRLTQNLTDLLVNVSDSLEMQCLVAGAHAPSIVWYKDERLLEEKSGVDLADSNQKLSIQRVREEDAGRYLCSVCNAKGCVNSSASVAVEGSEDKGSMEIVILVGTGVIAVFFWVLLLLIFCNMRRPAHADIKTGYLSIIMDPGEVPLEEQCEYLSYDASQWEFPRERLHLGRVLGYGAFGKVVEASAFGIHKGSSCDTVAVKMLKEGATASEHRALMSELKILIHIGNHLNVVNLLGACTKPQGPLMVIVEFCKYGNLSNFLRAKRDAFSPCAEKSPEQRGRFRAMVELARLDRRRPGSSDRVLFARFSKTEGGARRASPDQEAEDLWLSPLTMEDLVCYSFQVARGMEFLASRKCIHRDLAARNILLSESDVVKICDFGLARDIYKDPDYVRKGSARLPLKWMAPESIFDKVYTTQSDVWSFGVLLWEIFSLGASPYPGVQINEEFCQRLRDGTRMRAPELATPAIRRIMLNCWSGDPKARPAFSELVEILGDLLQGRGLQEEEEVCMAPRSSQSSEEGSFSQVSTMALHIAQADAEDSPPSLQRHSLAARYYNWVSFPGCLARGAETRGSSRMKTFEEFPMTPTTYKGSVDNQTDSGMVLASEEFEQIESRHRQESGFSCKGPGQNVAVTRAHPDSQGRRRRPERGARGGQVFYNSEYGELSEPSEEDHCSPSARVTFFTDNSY
# [7] = target: Vascular endothelial growth factor receptor 3 (Homo sapiens) (UniProt P35916); settings: at 1 µM
# [8] = target: Macrophage colony-stimulating factor 1 receptor (Homo sapiens) (UniProt P07333); settings: at 0.1 µM
# [9] = target: Macrophage colony-stimulating factor 1 receptor (Homo sapiens) (UniProt P07333); settings: at 1 µM
# [10] = target: Tyrosine-protein kinase Fyn (Homo sapiens) (UniProt P06241); settings: at 0.1 µM
# [11] = target: Tyrosine-protein kinase Fyn (Homo sapiens) (UniProt P06241); settings: at 1 µM
# [12] = target: Tyrosine-protein kinase HCK (Homo sapiens) (UniProt P08631); settings: at 0.1 µM
# Sequence of Tyrosine-protein kinase HCK (Homo sapiens) (P08631 2-526 limits assumed): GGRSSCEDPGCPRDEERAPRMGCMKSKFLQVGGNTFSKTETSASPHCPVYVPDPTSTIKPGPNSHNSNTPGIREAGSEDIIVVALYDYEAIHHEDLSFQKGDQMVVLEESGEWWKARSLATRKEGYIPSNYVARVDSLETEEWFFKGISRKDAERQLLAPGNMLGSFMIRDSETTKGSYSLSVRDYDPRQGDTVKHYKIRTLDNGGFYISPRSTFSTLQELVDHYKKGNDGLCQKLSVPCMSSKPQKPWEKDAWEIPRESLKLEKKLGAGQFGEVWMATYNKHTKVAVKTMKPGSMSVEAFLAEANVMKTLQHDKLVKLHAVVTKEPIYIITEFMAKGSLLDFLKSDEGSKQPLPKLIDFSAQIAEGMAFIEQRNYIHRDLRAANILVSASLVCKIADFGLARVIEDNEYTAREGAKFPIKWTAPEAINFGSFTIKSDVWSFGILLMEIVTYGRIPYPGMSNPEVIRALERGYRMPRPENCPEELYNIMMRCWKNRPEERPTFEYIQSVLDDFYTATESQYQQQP
# [13] = target: Tyrosine-protein kinase HCK (Homo sapiens) (UniProt P08631); settings: at 1 µM
# [14] = target: Insulin-like growth factor 1 receptor (Homo sapiens) (UniProt P08069); settings: at 0.1 µM
# Sequence of Insulin-like growth factor 1 receptor (Homo sapiens) (P08069 31-736 limits assumed): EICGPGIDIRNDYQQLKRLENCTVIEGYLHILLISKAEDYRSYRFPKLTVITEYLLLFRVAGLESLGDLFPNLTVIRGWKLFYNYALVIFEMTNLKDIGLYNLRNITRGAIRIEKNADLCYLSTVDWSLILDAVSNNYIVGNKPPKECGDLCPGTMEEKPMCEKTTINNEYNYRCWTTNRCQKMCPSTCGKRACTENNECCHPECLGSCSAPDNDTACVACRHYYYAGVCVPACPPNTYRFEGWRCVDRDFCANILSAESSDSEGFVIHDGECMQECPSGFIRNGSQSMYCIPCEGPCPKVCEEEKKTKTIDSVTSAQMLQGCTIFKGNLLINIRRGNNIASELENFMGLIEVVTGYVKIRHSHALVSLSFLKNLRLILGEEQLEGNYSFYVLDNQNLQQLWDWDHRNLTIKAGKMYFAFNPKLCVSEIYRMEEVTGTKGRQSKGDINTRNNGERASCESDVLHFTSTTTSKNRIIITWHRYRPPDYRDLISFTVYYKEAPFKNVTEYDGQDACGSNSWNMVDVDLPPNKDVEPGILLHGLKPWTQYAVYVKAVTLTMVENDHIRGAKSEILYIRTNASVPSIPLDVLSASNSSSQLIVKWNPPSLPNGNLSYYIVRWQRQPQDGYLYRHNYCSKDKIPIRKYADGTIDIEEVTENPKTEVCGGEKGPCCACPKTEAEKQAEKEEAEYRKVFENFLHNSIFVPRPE
# Sequence of Insulin-like growth factor 1 receptor (Homo sapiens) (P08069 741-1367 limits assumed): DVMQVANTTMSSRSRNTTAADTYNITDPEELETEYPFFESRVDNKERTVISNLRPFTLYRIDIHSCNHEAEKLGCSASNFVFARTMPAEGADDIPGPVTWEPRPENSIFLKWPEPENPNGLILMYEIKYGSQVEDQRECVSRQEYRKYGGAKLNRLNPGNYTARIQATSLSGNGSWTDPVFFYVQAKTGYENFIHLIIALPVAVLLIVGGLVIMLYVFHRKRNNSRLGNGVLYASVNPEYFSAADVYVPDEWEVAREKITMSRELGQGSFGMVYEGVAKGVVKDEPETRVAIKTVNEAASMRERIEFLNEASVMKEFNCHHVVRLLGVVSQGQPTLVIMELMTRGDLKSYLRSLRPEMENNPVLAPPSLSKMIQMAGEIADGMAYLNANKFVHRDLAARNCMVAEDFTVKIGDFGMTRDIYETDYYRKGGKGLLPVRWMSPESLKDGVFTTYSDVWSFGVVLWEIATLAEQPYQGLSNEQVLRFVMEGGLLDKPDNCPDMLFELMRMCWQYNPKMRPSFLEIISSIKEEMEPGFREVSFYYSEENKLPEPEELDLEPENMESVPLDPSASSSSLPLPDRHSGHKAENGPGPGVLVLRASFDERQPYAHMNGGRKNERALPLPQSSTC
# [15] = target: Insulin-like growth factor 1 receptor (Homo sapiens) (UniProt P08069); settings: at 1 µM
# [16] = target: Insulin receptor (Homo sapiens) (UniProt P06213); settings: at 0.1 µM
# Sequence of Insulin receptor (Homo sapiens) (P06213 28-758 limits assumed): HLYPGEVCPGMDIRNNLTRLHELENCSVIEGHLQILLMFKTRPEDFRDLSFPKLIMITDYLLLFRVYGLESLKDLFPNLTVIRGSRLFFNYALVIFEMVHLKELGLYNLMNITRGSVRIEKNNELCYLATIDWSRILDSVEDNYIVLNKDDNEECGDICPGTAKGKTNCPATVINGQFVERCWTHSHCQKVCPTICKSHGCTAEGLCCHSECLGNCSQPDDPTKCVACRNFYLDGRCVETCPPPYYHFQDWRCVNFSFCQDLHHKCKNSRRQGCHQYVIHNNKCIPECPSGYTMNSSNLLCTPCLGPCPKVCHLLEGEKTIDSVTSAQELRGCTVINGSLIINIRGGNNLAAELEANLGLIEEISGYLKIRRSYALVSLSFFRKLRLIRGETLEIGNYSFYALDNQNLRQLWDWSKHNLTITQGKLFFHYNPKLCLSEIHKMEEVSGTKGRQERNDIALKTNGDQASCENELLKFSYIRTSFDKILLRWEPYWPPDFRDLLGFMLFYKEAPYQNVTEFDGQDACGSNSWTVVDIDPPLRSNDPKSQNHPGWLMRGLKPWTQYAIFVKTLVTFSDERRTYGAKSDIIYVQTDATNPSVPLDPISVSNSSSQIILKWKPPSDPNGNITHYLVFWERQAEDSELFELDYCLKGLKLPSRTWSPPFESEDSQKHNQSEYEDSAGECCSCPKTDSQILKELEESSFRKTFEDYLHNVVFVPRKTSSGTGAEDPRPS
# Sequence of Insulin receptor (Homo sapiens) (P06213 763-1382 limits assumed): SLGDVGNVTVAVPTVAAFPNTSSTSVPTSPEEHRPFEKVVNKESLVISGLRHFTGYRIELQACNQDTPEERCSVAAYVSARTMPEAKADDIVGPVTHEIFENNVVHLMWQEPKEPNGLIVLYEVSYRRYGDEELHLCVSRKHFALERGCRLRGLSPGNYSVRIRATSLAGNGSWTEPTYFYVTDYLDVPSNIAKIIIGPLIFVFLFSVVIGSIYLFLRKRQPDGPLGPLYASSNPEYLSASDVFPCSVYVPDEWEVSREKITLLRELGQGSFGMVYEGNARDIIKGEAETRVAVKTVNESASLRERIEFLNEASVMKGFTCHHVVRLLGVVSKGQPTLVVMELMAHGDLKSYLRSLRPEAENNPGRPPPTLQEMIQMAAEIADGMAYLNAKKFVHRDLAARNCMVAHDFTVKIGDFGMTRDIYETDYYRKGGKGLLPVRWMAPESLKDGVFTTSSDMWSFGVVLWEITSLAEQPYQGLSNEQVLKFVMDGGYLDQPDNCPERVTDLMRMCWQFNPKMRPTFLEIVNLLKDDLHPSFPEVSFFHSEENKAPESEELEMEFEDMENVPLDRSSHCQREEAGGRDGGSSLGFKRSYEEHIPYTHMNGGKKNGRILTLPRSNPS
# [17] = target: Insulin receptor (Homo sapiens) (UniProt P06213); settings: at 1 µM
# [18] = target: Insulin receptor-related protein (Homo sapiens) (UniProt P14616); settings: at 0.1 µM
# [19] = target: Insulin receptor-related protein (Homo sapiens) (UniProt P14616); settings: at 1 µM
# [20] = target: T4, Tyrosine-protein kinase ITK/TSK (Homo sapiens) (UniProt Q08881); settings: at 0.1 µM;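 further: mean percent inhibition of ITK from the GSK PKIS screen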
# T4 sequence (whole entry): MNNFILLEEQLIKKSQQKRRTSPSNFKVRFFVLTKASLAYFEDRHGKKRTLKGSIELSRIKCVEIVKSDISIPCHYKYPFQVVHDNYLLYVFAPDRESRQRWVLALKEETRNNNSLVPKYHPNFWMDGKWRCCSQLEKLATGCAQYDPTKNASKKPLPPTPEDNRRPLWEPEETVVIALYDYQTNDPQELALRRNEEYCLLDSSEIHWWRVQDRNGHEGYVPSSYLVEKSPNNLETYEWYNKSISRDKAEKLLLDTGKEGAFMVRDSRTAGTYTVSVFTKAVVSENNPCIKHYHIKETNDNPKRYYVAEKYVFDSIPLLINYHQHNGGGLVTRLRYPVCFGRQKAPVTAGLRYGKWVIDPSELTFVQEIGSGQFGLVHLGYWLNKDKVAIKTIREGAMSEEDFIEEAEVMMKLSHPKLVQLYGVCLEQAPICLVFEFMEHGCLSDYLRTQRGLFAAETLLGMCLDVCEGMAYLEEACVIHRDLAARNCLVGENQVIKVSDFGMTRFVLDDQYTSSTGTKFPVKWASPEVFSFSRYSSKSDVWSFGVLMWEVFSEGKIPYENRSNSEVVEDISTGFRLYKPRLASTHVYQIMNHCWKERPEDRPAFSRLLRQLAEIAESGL
SMILES,inhibition [1],inhibition [2],inhibition [3],inhibition [4],inhibition [5],inhibition [6],inhibition [7],inhibition [8],inhibition [9],inhibition [10],inhibition [11],inhibition [12],inhibition [13],inhibition [14],inhibition [15],inhibition [16],inhibition [17],inhibition [18],inhibition [19],inhibition [20]
COc1ccc(Nc2ncc(-c3ccccc3)o2)cc1OC,9.31%,2.85%,1.53%,2.17%,47.1%,5.08%,25.5%,21.9%,77.2%,4.17%,26.1%,5.41%,30.2%,0.16%,2.03%,1.73%,1.42%,-0.23%,-0.92%,1.19%
Nc1nccc(-c2c(-c3ccc(F)cc3)ncn2C2CCNCC2)n1,3.57% and -1.29%,-0.73% and -0.83%,0.68% and 2.5%,-4.46% and 0.75%,4.31% and -2.1%,0.55% and 1.51%,-0.68% and 1.04%,-0.4% and 1.93%,0.46% and 3.61%,-0.69% and 0.67%,1.62% and 4.51%,-2.39% and 2.85%,2.05% and 5.24%,-2.26% and -0.62%,-1.54% and 3.61%,-1.93% and 3.33%,1.25% and 4.93%,-5.25% and 0.92%,-4.64% and -1.2%,-0.56% and 0.6%
c1cnn2ncc(-c3ccnc(NCCCN4CCOCC4)n3)c2c1,9.51%,4.18%,3.55%,9.47%,1.99%,0.01%,0.07%,-0.33%,5.17%,2.47%,3.59%,8.43%,6.17%,3.62%,1.61%,4.01%,4.01%,2.15%,0.25%,1.02%
